This is an account of results in PubChem BioAssay AID504648 (National Center for Advancing Translational Sciences (NCATS), 2011).

Hit rate of the full screen: of about 390,000 compounds, about 610 (0.16%) were called active. Roughly 4% stayed inconclusive and do not appear here. Calls come from the whole dose curve; as a rule, active = well fitted inhibition curve with a large enough effect; inconclusive = small, poorly fitted or top-dose-only effect, or effect the other way, or another doubt; inactive = no such curve, though single readings can be large or run the other way. What follows is part of a selection rich in actives, with near analogues and random picks from the rest. Where a call stands in place of a potency, no number is given.
Potency is the fitted concentration of half-maximal effect.

This test can be described thus: Nrf2 qHTS screen for inhibitors: counterscreen for cytotoxicity. The conditions noted are these: A549 ARE-Fluc cells, CellTiter-Fluor viability, 18-24 h; series mostly up to 46 µM. The method, boiled down: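 Cytotoxicity counterscreen: CellTiter-Fluor fluorescence was measured in A549 ARE_Fluc cells after 18-24 h of compound exposure in a concentration series. The subsequent BugLite luminescent read reports ARE-luciferase activity.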
With `Cc1ccc(-c2nnc3ccc(SCC(N)=O)nn23)cc1`, the Potency result was “inactive”. Still for that read-out and setting: for `CNC(=O)CN1C(=O)c2cccnc2Sc2ccccc21` the value was “inactive”. Same read-out and setting: the result for `Cc1noc(C)c1-c1ccc2ncnc(NCc3ccc4[nH]ccc4c3)c2c1` reads “inactive”. Still for that read-out and setting: for `O=C(Nc1cccc(S(=O)(=O)Nc2ccc(Cl)cc2)c1)c1ccc2c(c1)OCCO2` the value was 16.4 µM (active); for `CC(=O)Nc1cc(C(=O)NCc2ccc(F)cc2)ccc1Sc1ccc(F)cc1`, “inactive”; for `CCOc1ccc(NC(=O)c2c(NCc3cccc(OC)c3OC)sc3c2CCC3)cc1`, “inactive”. As to `CCOc1ccc(CC(=O)NCCc2csc3nc(-c4ccccc4F)nn23)cc1`, the Potency entry was “inactive”.

Regarding `COc1cccc(NC(=O)Nc2ccc3c(c2)N(C)C(=O)c2ccccc2S3)c1`, the Potency entry is “inactive”. As for `COc1ccc(C2/C=C\CN(C(=O)c3ccc(C)cc3)C(Cc3ccccc3)C(=O)N2Cc2ccc(F)cc2)cc1` (stereo not given), the Potency result is “inactive”. Same read-out and setting: for `Cc1ccc(-c2nc(SCc3ccc(Br)cc3)n3[nH]c(=O)cc3n2)cc1` the value was “inactive”.

On to `Cc1ccc(/C=C2/SC(=S)N(CCC(=O)NCCCN3CCOCC3)C2=O)cc1`, for which the Potency was 14.6 µM (active). Still for that read-out and setting: for `OC[C@@H]1O[C@H](n2cnc3c(SCc4ccccc4)ncnc32)[C@H](O)[C@H]1O` the value was “inactive”. On to `Cc1noc(C)c1-c1ccc2ncnc(NCc3ccc(F)c(F)c3)c2c1`, for which the Potency result is “inactive”. Still for that read-out and setting: for `C=CCCN(C(Cc1ccccc1)C(=O)OC)S(=O)(=O)c1cc(Br)ccc1Br` (stereo not given) the value was “inactive”; for `COc1ccccc1NC(=O)CSC1=Nc2ccccc2C2=NC(CC(=O)NCc3cccs3)C(=O)N12` (stereo not given), “inactive”. For the molecule `CCOc1ccc(Br)cc1S(=O)(=O)Nc1cccc(S(=O)(=O)N(CC)CC)c1`, the Potency result was “inactive”.

On to `CCc1ccc(NC(=O)N2CCN(C(=O)c3nsc4ccccc34)CC2)cc1`, for which the Potency result was “inactive”. On the same count and under the same terms, for `CC1CCCCN1CC(=O)N1CCCc2c1c(=O)oc1ccc(OCc3ccccc3)cc21` (stereo not given) the value was “inactive”; for `COc1ccc2c(CNCCc3ccccc3C)c(C(=O)O)n(Cc3ccccc3C)c2c1`, “inactive”; for `COC(=O)c1ccccc1S(=O)(=O)Nc1ccc(OC)cc1`, “inactive”.

As to `CC(=NNC(=S)N1CCCCCC1)c1ccccn1`, the Potency is 20.6 µM (active).

Regarding `COc1ccc(Cn2c(C(=O)O)c(CNCc3cccc(OC)c3)c3ccc(C)cc32)cc1`, the Potency was 8.2 µM (active).

As to `Cc1cccc(C)c1-n1c(C)cc(/C=C2\C(=O)NN(c3ccccc3)C2=O)c1C`, the Potency is 20.6 µM (active). On the same count and under the same terms, for `COC(=O)C(CC(C)C)NS(=O)(=O)c1cc(Br)ccc1Br` (stereo not given) the value was “inactive”; for `O=C(O)C1CC=CC2CCN(C3CCCCC3)C(=O)C21` (stereo not given), “inactive”. Same read-out and setting: the result for `CC(=O)OCC(NC(=O)C(Cc1ccccc1)NC(=O)OC(C)(C)C)C1OC(n2ccc(=O)[nH]c2=O)C(OC(C)=O)C1OC(C)=O` (stereo not given) reads “inactive”.

On to `Cc1cc(Nc2cc(N3CCN(C)CC3)nc(Sc3ccc(NC(=O)C4CC4)cc3)n2)n[nH]1`, for which the Potency entry is “inactive”.

Take `CC(=O)c1ccc(NC(=O)CSc2c(C(C)C)cnc3c2c(=O)n(C)c(=O)n3C)cc1`: the Potency result is “inactive”. Same read-out and setting: the result for `COc1ccc(-c2ccc3ncnc(NCc4cccs4)c3c2)cc1OC` reads “inactive”; that for `CNC(=O)[C@]1(C(F)(F)F)C[C@H](CCc2ccccc2)CCCO1`, “inactive”; that for `CN(C)c1ccc(C(=O)NCC(=O)OC(C(=O)Nc2cc(C(F)(F)F)ccc2Cl)c2ccccc2)cc1` (stereo not given), “inactive”. Still for that read-out and setting: the result for `CN1CCOc2cc(S(=O)(=O)N3CCN(S(=O)(=O)c4c(F)cccc4F)CC3)cnc21` reads “inactive”. On the same count and under the same terms, for `CCN1/C(=C/C(=S)Nc2ccccc2)Sc2ccccc21` the value was 16.4 µM (active); for `CCc1ccccc1NC(=O)N1CCN(C(=O)c2nsc3ccccc23)CC1`, “inactive”; for `COc1cccc(OC2=NS(=O)(=O)c3ccccc32)c1`, “inactive”.

`C/C=C/c1ccc(OCCOc2ccc(C=O)cc2OC)c(OC)c1`: the Potency entry was “inactive”. Same read-out and setting: for `Cc1ccccc1OCCSc1nc2ccc(NC(=O)c3ccco3)cc2s1` the value was “inactive”. In the case of `CC1(C)CCc2cc(S(=O)(=O)N3CCN(c4nc(-c5cccs5)nc5ccccc45)CC3)ccc2O1`, the Potency entry was “inactive”. For `CCOC(=O)CC1C(=O)NCCN1c1nc2c(C)cccn2c(=O)c1/C=C1\SC(=S)N(C(C)CC)C1=O` (stereo not given), the Potency is 20.6 µM (active).

On to `Cc1ccc(S(=O)(=O)N2CCN(c3nc(-n4cnc5ccccc54)nc4ccccc34)CC2)cc1`, for which the Potency result was “inactive”.

In the case of `Oc1ccc(Br)cc1C1C=C(c2ccc3c(c2)OCO3)NC(c2ccc(Cl)cc2)N1` (stereo not given), the Potency result was “inactive”. On the same count and under the same terms, for `C/C(=N\NC(=O)Cc1ccc(Cl)cc1)c1ccccn1` the value was 2.31 µM (active); for `O=C(CNC(=O)c1ccc(Cl)c(C(F)(F)F)c1)OC(C(=O)Nc1cc(C(F)(F)F)ccc1Cl)c1ccccc1` (stereo not given), “inactive”. Same read-out and setting: for `Cc1cc2c(s1)c1cnn(Cc3cc(F)c(Cl)cc3Cl)c(=O)c1n2C` the value was “inactive”; for `Cc1ccc(CNc2ncnc3cc(-c4ccc5c(c4)OCO5)ccc23)o1`, “inactive”; for `CCOc1cc(C2C(C(=O)Nc3ccc(OC)cc3)=C(C)Nc3nc(SC)nn32)ccc1O` (stereo not given), “inactive”. Same read-out and setting: for `CNC(=O)c1ccsc1NC(=O)c1ccc(S(=O)(=O)N2CCc3ccccc32)cc1` the value was “inactive”.

On to `O=C(CNC(=O)c1ccccc1)OC(C(=O)Nc1cc([N+](=O)[O-])ccc1F)c1ccccc1` (stereo not given), for which the Potency entry is “inactive”. In the case of `Cc1nc(N2CCOCC2)c2c(C(=O)NCc3cccc(Cl)c3)c(C)oc2n1`, the Potency result is “inactive”. Still for that read-out and setting: for `Cc1ccc(S(=O)(=O)NC(N)=NCCC[C@@H](NC(=O)CNC(=O)c2ccccc2)C(=O)Nc2cc(C(F)(F)F)ccc2Cl)cc1` the value was “inactive”; for `CCC(C)Nc1oc(-c2ccc(COc3ccc(Cl)cc3)o2)nc1C#N` (stereo not given), “inactive”; for `COC(=O)c1ccc(OC)c(Cn2c(=O)n(Cc3ccccc3)c(=O)c3c2c2cc(OC)ccc2n3C)c1`, “inactive”. Same read-out and setting: the result for `Cc1ccc(C)c(CN2C(=O)c3ccccc3S(=O)c3ccc(C(=O)N4CCOCC4)cc32)c1` (stereo not given) reads “inactive”.

As to `CCCN1CCC(=O)N(C(CSc2ccc(C)cc2)Cc2ccccc2)CC1` (stereo not given), the Potency result was “inactive”. Turning to `COc1ccc(N2CCN(S(=O)(=O)c3ccc4c(c3)CC(=O)N4)CC2)cc1`, the activity change, negative = cytotoxicity is -0.133% [at 92.2 µM] (inactive). Turning to `Cc1c(C=O)n(C)n(-c2ccccc2)c1=O`, the Potency result was “inactive”. Still for that read-out and setting: for `O=C(c1ccc2c(=O)n(Cc3ccco3)c(=S)[nH]c2c1)N1CCCC1` the value was “inactive”; for `O=C1c2ccccc2C(=O)N1c1ccc(S(=O)(=O)N2CCOCC2)c2ccccc12`, “inactive”; for `O=C(NC(c1ccco1)c1cc(Cl)c2cccnc2c1O)c1ccccc1` (stereo not given), “inactive”. On the same count and under the same terms, the result for `COc1ccc(C2Nc3ccc(NC(=O)COC(C)=O)cc3C(=O)N2Cc2ccccc2)cc1COc1ccc(NC(C)=O)cc1` (stereo not given) reads “inactive”; that for `CC1CC(=NNC(=O)C2COc3ccccc3O2)CC(C)(C)C1` (stereo not given), “inactive”. In the case of `Cc1ccc(CNC(=O)C2(C(F)(F)F)C/C(=C\CCO)CCCO2)o1` (stereo not given), the Potency entry is “inactive”. On the same count and under the same terms, the result for `COc1cccc(C2CC(c3ccccc3)=NN2S(=O)(=O)c2ccccc2)c1OC` (stereo not given) reads “inactive”; that for `Cc1cc(C)cc(NC(=O)CCS(=O)(=O)c2cc3c4c(c2)CCN4C(=O)CC3)c1`, “inactive”; that for `CC[n+]1cc(C)ccc1/C=C/c1ccc(N(C)C)cc1`, 9.2 µM (active). Same read-out and setting: the result for `CC(C)c1ccc(NC(=O)Cn2c3ncccc3c(=O)n2-c2ccccc2)cc1` reads “inactive”. In the case of `COc1cc(C(CCN2CCN(c3ccccc3)CC2)c2c(OC)cc(OC)c3ccc(=O)oc23)cc(OC)c1OC` (stereo not given), the Potency entry is “inactive”. On to `O=C(COc1ccccc1)Nc1ccc(N2CCN(C(=O)c3cccs3)CC2)cc1`, for which the Potency entry was “inactive”. As to `Cc1onc(-c2ccc(F)cc2F)c1C(=O)Nc1cccc(C(F)(F)F)c1`, the Potency result is “inactive”.

On to `COC(=O)c1ccccc1NC(=O)c1ccc(C#N)cc1`, for which the Potency entry is “inactive”. With `COc1ccc(C(=O)N(Cc2ccccc2)Cc2ccc(OC)c(COc3ccc(NC(C)=O)cc3)c2)c(O)c1`, the Potency result is “inactive”.

Take `CCN(CC)/[N+]([O-])=N/Oc1cc(O/[N+]([O-])=N/N2CCCC2CO)c([N+](=O)[O-])cc1[N+](=O)[O-]` (stereo not given): the Potency result is “inactive”. `CCN1/C(=C\c2ccc3ccccc3[n+]2CC)Sc2cc(C)ccc21`: the Potency is 23.1 µM (active). Consider `CC(/C=C/c1ccco1)=N/NC(=O)C1COc2ccccc2O1` (stereo not given), for which the Potency entry was “inactive”. Regarding `O=S(=O)(c1ccc2c(c1)OCCO2)N1CCN(S(=O)(=O)c2cc(F)ccc2F)CC1`, the Potency entry is “inactive”. As for `O=C(/C=C/c1ccc([N+](=O)[O-])o1)NNC(=O)c1ccc(F)cc1`, the Potency was 14.6 µM (active). On the same count and under the same terms, for `Cc1c(C)n(Cc2ccc(Cl)cc2)c2ccc(C(=O)NCCc3ccc(S(N)(=O)=O)cc3)cc12` the value was “inactive”.

Turning to `COc1ccc(C2/C=C\CN(Cc3ccco3)C(C)C(=O)N2Cc2ccc(F)cc2)cc1` (stereo not given), the Potency entry is “inactive”. Take `CCOc1cc(-c2nnc(SCC(=O)NC3CCCC3)nc2-c2ccc(OC)c(OCC)c2)ccc1OC`: the Potency entry was “inactive”. In the case of `CCOC(=O)c1c(C)[nH]c2c1-c1ccccc1C(=O)C2=O`, the Potency is 23.1 µM (active). Still for that read-out and setting: for `Cc1cc(NS(=O)(=O)c2ccc3oc(=O)c4ncn(C)c4c3c2)ccc1Br` the value was “inactive”. The same measure, in the same setting: for `Cc1ccc(-c2nc3ccccn3c2Nc2ccc(F)cc2)o1` the value was “inactive”. Regarding `COc1cc(OC)c2ccc(=O)oc2c1C(CCN1CCN(c2ccccc2)CC1)c1ccc2c(c1)OCO2` (stereo not given), the Potency is 23.1 µM (active). The same measure, in the same setting: for `Cc1cc(Nc2cccc(C(F)(F)F)c2)nc2ccc(NC(=O)c3ccc(=O)[nH]c3)cc12` the value was “inactive”; for `Cc1ccc(OCCSc2nc(-c3cccs3)nc3cc(=O)[nH]n23)cc1Cl`, “inactive”; for `O=C(CSc1nnc(-c2ccccc2F)o1)Nc1cccc(C(F)(F)F)c1`, “inactive”. Turning to `Cc1ccc(F)c(NC(=O)CCOc2ccccc2C)c1`, the Potency result is “inactive”. On the same count and under the same terms, the result for `CCOC(=O)c1c(SCC(=O)Nc2cccc(C)c2C)nc(=O)[nH]c1C` reads “inactive”; that for `COc1ccc(C2=NC(c3ccncc3)=Nc3ccc(Br)cc3N2)cc1`, “inactive”.

With `CCOc1ccc(NC(=O)C(CC(C)C)N2Cc3ccccc3C2=O)cc1` (stereo not given), the Potency entry is “inactive”. On to `CCOC(=O)CNC(=O)c1cc2c(=O)n3cccc(C)c3nc2s1`, for which the Potency entry is “inactive”.

As to `Cc1ccc(CNS(=O)(=O)c2ccc(C(=O)N(C)C)s2)cc1`, the Potency entry was “inactive”. For the molecule `CCCS(=O)(=O)N1CCC(n2c(C(F)(F)F)nc3cccnc32)CC1`, the Potency entry is “inactive”.

Turning to `COc1cc(F)c(S(=O)(=O)N2CCCN(S(=O)(=O)c3ccc(N)cc3)CC2)c(F)c1`, the Potency entry was “inactive”. Same read-out and setting: for `COc1ccc(C2Nc3ccccc3C(=O)N2Cc2ccc(CNC(=O)CO)cc2)cc1COc1ccc(NC(C)=O)cc1` (stereo not given) the value was “inactive”; for `Oc1ccc(Cl)cc1C1C=C(c2ccc3c(c2)OCO3)NC(c2c(F)cccc2Cl)N1` (stereo not given), “inactive”; for `N#Cc1ccc(OC2=NS(=O)(=O)c3ccccc32)cc1`, “inactive”. The same measure, in the same setting: for `O=S1(=O)N=C(Oc2cccc(Br)c2)c2ccccc21` the value was “inactive”. As to `O=C(NCc1nnc(C(=O)Nc2ccc(C(F)(F)F)cc2Cl)o1)c1ccccc1`, the Potency entry is “inactive”.

For the molecule `Cc1ccc(S(=O)(=O)Nc2ccccc2CNc2c(C)n(C)n(-c3ccccc3)c2=O)cc1`, the Potency entry is “inactive”.
